# Source: PubChem BioAssay
# “And” between values parts separate entries of the source, which are not always exact repeats. Equal values may be shown once. Results filed as inconclusive are left out. The source made the active and inactive calls. Unless noted, the limit is not given here; nearly all actives have AC50 up to about 26 µM.
# Experiments:
# [1] = stimulators of nuclear beta-catenin in C2C12, primary screen, imaging, WNT3A-conditioned medium, mouse C2C12, NPC library (AID 1117326; in the data active = nuclear beta-catenin stimulation mostly above about 4.2%, no sharp cut-off; inactive = mostly below about 10%; also: reference of the scale not given here); conditions: stronger effect = higher value
# [2] = stimulators of insulin release from INS-1E, primary screen, cell-based, 5 mM glucose, NPC library (AID 1117329;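 active = compound raises insulin release from rat beta cells at 5 mM glucose, no numeric limit stated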; also: reference of the scale not given here); conditions: rat INS-1E insulin secretion, at 10 µM, stronger effect = higher value
# [3] = growth inhibition of GSK3B-pretreated HCT116 cells – cell-based, CellTiter-Glo, 0.2 to 20 µM (AID 1117336;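 active = compounds lowering colon cancer cell viability after pretreatment blocking the GSK3B kinase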); conditions: HCT116 viability after GSK3B inhibitor, at 20 µM, stronger effect = higher value
# [4] = inhibition of endothelial tube formation, primary screen, imaging, VEGF stimulated, CD31 staining, tube area, NPC library (AID 1117340;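 active = compound that reduces growth-factor-driven endothelial tube area in a mixed cell culture, no cutoff stated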); conditions: VEGF-stimulated ADSC/ECFC co-culture, at 10 µM, stronger effect = higher value
# [5] = glucagon-like peptide 1 release enhancers, primary assay, NCI-H716 cell line, NPC library (AID 1117341;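 active = compound raises GLP1 secretion from the human gut endocrine cells, with no numeric limit stated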; also: reference of the scale not given here); conditions: NCI-H716 cells, at 10 µM, stronger effect = higher value
# [6] = HCT116 colon cancer cell growth inhibition, primary screen, CellTiter-Glo luminescence, NPC library (AID 1117342;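 active = compounds that lower survival of HCT116 colon cancer cells in the luminescence readout, no numeric limit stated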); conditions: at 20 µM (top of the series)
# [7] = CellTiter-Glo luminescent readout of SW480 viability loss, NPC library primary (AID 1117343;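 active = compounds that lower viability of the colon cancer cells in the luminescence readout, with no numeric limit stated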); conditions: CellTiter-Glo luminescence; at 20 µM (top of the series) unless noted
# [8] = decreased DLD-1 cellular survival, CellTiter-Glo luminescent readout, NPC compound collection, primary HTS (AID 1117346;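 active = compounds that lower survival of DLD-1 colon cancer cells in the luminescence readout, no cutoff given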); conditions: DLD-1 viability, CellTiter-Glo luminescence; at 20 µM (top of the series)
# [9] = growth inhibition of DIPG glioma cells, dose response, cell-based, JHH-DIPG-1, MIPE4.0, CellTiter-Glo, qHTS (AID 1347062; cut-off not given, nearly all actives have AC50 up to about 27 µM); conditions: JHH-DIPG-1 viability, CellTiter-Glo ATP luminescence
# [10] = viability loss in pontine glioma line – cell-based, SU-DIPG-XXV, MIPE5.0, CellTiter-Glo, qHTS, dose response (AID 1347065); conditions: CellTiter-Glo ATP luminescence;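 also: cells exposed to compound for 48 hours before ATP readout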
# [11] = SU-DIPG-VI glioma cell viability, MIPE4.0 library, CellTiter-Glo luminescence, qHTS (AID 1347066; cut-off not given, nearly all actives have AC50 up to about 30 µM;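 also: cells exposed to compound for 48 hours before readout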); conditions: CellTiter-Glo ATP luminescence
# [12] = sensitizers of A549 cells to miR-34 induction, primary screen, imaging, A549 dox-inducible miR-34, nuclei and caspase counts (AID 1347080;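 active = compounds whose cell count with miR-34 switched on is under 0.7 times the count with it off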); conditions: A549 miR-34 inducible, Hoechst nuclei count, 48 h
# [13] = survival rescue of mitochondrial mutant cells in low glucose, primary screen, MELAS cybrids, Rieske KO mouse fibroblasts, CellTiter-Glo (AID 1508586;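 active = mean z-score across replicates of 1.96 or higher in either the MELAS or the Rieske mutant cell line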;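 also: z relative to plate mean and SD of compound and empty wells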)
# [14] = JHH-DIPG-1 glioma cell viability, MIPE5.0 library, CellTiter-Glo luminescence, qHTS (AID 1347067); conditions: JHH-DIPG-1 glioma viability, CellTiter-Glo ATP luminescence;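 also: cells exposed to compound for 48 hours before readout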
# [15] = SU-DIPG-XXV glioma cell viability, MIPE5.0 library, qHTS (AID 1347068; cut-off not given, nearly all actives have IC50 up to about 30 µM)
# [16] = growth inhibition of DIPG glioma cells, dose response, cell-based, SU-DIPG-IV, MIPE4.0, CellTiter-Glo, qHTS (AID 1347063; cut-off not given, nearly all actives have AC50 up to about 30 µM;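 also: compound exposure lasted 48 hours before the viability readout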); conditions: SU-DIPG-IV viability, CellTiter-Glo ATP luminescence
# [17] = phospholipid biosynthesis inhibitors in animal cells, primary screen, cell-based, LOPAC library, screen 4 (AID 1347384; call rule not given here); conditions: phospholipid biosynthesis inhibition screen, at 10 µM
# [18] = viability rescue of complex I mutant cybrids, primary screen, cell-based, galactose medium, ATP luminescence (AID 1645843;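 active = z-score of at least 1.8 in each of two replicates, scored against plate mean and spread of sample wells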;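 also: positive z means more ATP and so rescue of galactose-driven cybrid death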); conditions: complex I mutant cybrid cells, 72 h, stronger effect = higher value
# [19] = liver-stage malaria parasite growth inhibition, primary screen, cell-based, HepG2, luciferase luminescence, HepG2 viability (AID 624349; in the data active = parasite load remaining mostly below about 12%, no sharp cut-off; inactive = mostly above about 10%;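 also: 100% = mean of DMSO negative control wells on the same plate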); conditions: P. berghei liver stage in HepG2, luciferase luminescence, concentration not given here; parasite load remaining: stronger effect = lower value; viability: measured here: HepG2 viability without parasites
# [20] = stronger effect = lower value, cell number ratio, induced over uninduced
# [21] = measured here: relative caspase fold change +Dox/-Dox
# [22] = measured here: total cells with miR-34 induction, stronger effect = lower value
# [23] = measured here: total cells without miR-34 induction
# [24] = MELAS cybrid survival, CellTiter-Glo 48 h, stronger effect = higher value
# [25] = Rieske KO mouse fibroblast survival, CellTiter-Glo 72 h
compound,measurement,setting,value
O=C(O)c1ccc(-n2nc(-c3ccccc3O)nc2-c2ccccc2O)cc1,nuclear beta-catenin stimulation,[1]; at 10 µM,28.8% (inactive)
same,nuclear beta-catenin stimulation,"[1]; stimulation, at 2 µM",-2.6%
same,insulin secretion stimulation,[2],0.8% (inactive)
same,viability decrease,[3],112% (active)
same,tube area decrease,[4],102% (active)
same,GLP1 secretion stimulation,[5],7.6% (inactive)
same,inhibition of viability,[6],112% (active)
same,viability decrease (inhibition),[7],130% (active)
same,viability decrease (inhibition),[8],93.6% (active)
same,outcome,[9],inactive
same,AC50,[10],20.9 µM (active)
same,AC50,[11],23.5 µM (active)
same,fold change,[12]; [20],0.936 (inactive)
same,fold change,[12]; [21],1.1
same,cell count,[12]; [22],4300
same,cell count,[12]; [23],4600
same,z-score,[13]; [24],-0.00061 (inactive)
same,z-score,[13]; [25],-0.754
N#Cc1c(N(CC(=O)O)CC(=O)O)sc(C(=O)O)c1CC(=O)O,nuclear beta-catenin stimulation,[1]; at 10 µM,-1.5% (inactive)
same,nuclear beta-catenin stimulation,"[1]; stimulation, at 2 µM",-0.9%
same,insulin secretion stimulation,[2],4.8% (inactive)
same,viability decrease,[3],-2.4% (inactive)
same,tube area decrease,[4],0% (inactive)
same,GLP1 secretion stimulation,[5],-1.7% (inactive)
same,inhibition of viability,[6],-4% (inactive)
same,viability decrease (inhibition),[7],-7.1% (inactive)
same,viability decrease (inhibition),[8],-13.8% (inactive)
same,outcome,[10],inactive
same,outcome,[11],inactive
same,outcome,[14],inactive
same,outcome,[15],inactive
C[C@]12CCC(=O)C=C1[C@@H]1C[C@@H]1[C@H]1[C@@H]3[C@@H]4C[C@@H]4[C@@]4(CCC(=O)O4)[C@@]3(C)CC[C@@H]12,nuclear beta-catenin stimulation,[1]; at 10 µM,1.8% (inactive)
same,nuclear beta-catenin stimulation,"[1]; stimulation, at 2 µM",3%
same,insulin secretion stimulation,[2],1.5% (inactive)
same,viability decrease,[3],2.2% (inactive)
same,tube area decrease,[4],2.8% (inactive)
same,GLP1 secretion stimulation,[5],3.8% (inactive)
same,inhibition of viability,[6],27.4% (inactive)
same,viability decrease (inhibition),[7],-2.6% (inactive)
same,viability decrease (inhibition),[8],3.1% (inactive)
same,outcome,[9],inactive
same,outcome,[11],inactive
same,outcome,[14],inactive
same,outcome,[15],inactive
O=[N+]([O-])c1cncn1CCN1CCOCC1,nuclear beta-catenin stimulation,[1]; at 10 µM,-1.1% (inactive)
same,nuclear beta-catenin stimulation,"[1]; stimulation, at 2 µM",0.4%
same,insulin secretion stimulation,[2],0.4% (inactive)
same,viability decrease,[3],-4.6% (inactive)
same,tube area decrease,[4],13.6% (inactive)
same,GLP1 secretion stimulation,[5],-1.3% (inactive)
same,inhibition of viability,[6],-5% (inactive)
same,viability decrease (inhibition),[7],-2.7% (inactive)
same,viability decrease (inhibition),[8],-11.2% (inactive)
same,outcome,[10],inactive
same,outcome,[14],inactive
same,outcome,[15],inactive
N=C(N)c1ccc2cc(OC(=O)c3ccc(N=C(N)N)cc3)ccc2c1,nuclear beta-catenin stimulation,[1]; at 10 µM,0% (inactive)
same,nuclear beta-catenin stimulation,"[1]; stimulation, at 2 µM",0.3%
same,insulin secretion stimulation,[2],1.85% (inactive)
same,viability decrease,[3],4.1% (inactive)
same,tube area decrease,[4],-18% (inactive)
same,GLP1 secretion stimulation,[5],2.8% (inactive)
same,inhibition of viability,[6],30.6% (inactive)
same,viability decrease (inhibition),[7],36.9% (inactive)
same,viability decrease (inhibition),[8],1.2% (inactive)
same,outcome,[9],inactive
same,outcome,[16],inactive
same,outcome,[10],inactive
same,outcome,[11],inactive
same,outcome,[14],inactive
same,outcome,[15],inactive
same,fold change,[12]; [20],1.02 (inactive) and 0.918 (inactive)
same,fold change,[12]; [21],1.3 and 0.971
same,cell count,[12]; [22],3730 and 5820
same,cell count,[12]; [23],3670 and 6340
same,z-score,[13]; [24],-0.205 (inactive)
same,z-score,[13]; [25],0.234
Clc1ccc(C(Cn2ccnc2)OCc2ccc(Sc3ccccc3)cc2)c(Cl)c1 (stereo not given),nuclear beta-catenin stimulation,[1]; at 10 µM,8.8% (inactive)
same,nuclear beta-catenin stimulation,"[1]; stimulation, at 2 µM",0%
same,insulin secretion stimulation,[2],6.2% (inactive)
same,viability decrease,[3],110% (active)
same,tube area decrease,[4],110% (active)
same,GLP1 secretion stimulation,[5],16% (inactive)
same,inhibition of viability,[6],112% (active)
same,viability decrease (inhibition),[7],132% (active)
same,viability decrease (inhibition),[8],101% (active)
same,AC50,[16],16.6 µM (active)
CC(=O)OCC(=O)[C@@]12N=C(C)O[C@@H]1C[C@H]1[C@@H]3CCC4=CC(=O)C=C[C@]4(C)[C@H]3[C@@H](O)C[C@@]12C,nuclear beta-catenin stimulation,[1]; at 10 µM,1.5% (inactive)
same,nuclear beta-catenin stimulation,"[1]; stimulation, at 2 µM",3.9%
same,insulin secretion stimulation,[2],2.95% (inactive)
same,viability decrease,[3],0.4% (inactive)
same,tube area decrease,[4],2.2% (inactive)
same,GLP1 secretion stimulation,[5],1.7% (inactive)
same,inhibition of viability,[6],-21.6% (inactive)
same,viability decrease (inhibition),[7],14.8% (inactive)
same,viability decrease (inhibition),[8],-6.8% (inactive)
same,outcome,[9],inactive
same,outcome,[11],inactive
same,outcome,[15],inactive
same,z-score,[13]; [24],0.598 (inactive)
same,z-score,[13]; [25],1.06
c1cnc2cc3c(cc2n1)C1CNCC3C1,nuclear beta-catenin stimulation,[1]; at 10 µM,-1.2% (inactive)
same,nuclear beta-catenin stimulation,"[1]; stimulation, at 2 µM",-0.4%
same,insulin secretion stimulation,[2],0.7% (inactive)
same,viability decrease,[3],-3.9% (inactive)
same,tube area decrease,[4],23.1% (inactive)
same,GLP1 secretion stimulation,[5],-4% (inactive)
same,inhibition of viability,[6],-2.57% (inactive)
same,viability decrease (inhibition),[7],9.4% (inactive)
same,viability decrease (inhibition),[8],-12.7% (inactive)
same,outcome,[16],inactive
same,outcome,[10],inactive
same,outcome,[11],inactive
same,outcome,[15],inactive
same,fold change,[12]; [20],1.05 (inactive)
same,fold change,[12]; [21],1.76
same,cell count,[12]; [22],11200
same,cell count,[12]; [23],10600
same,outcome,[17],inactive
same,z-score,[18],0.205 (inactive)
CN1CCCN=C1/C=C/c1cccs1,parasite load remaining,[19],31.2% (inactive) and 87.7% (inactive)
same,viability,[19],47.1% and 90.3%
same,nuclear beta-catenin stimulation,[1]; at 10 µM,1.3% (inactive)
same,nuclear beta-catenin stimulation,"[1]; stimulation, at 2 µM",0%
same,insulin secretion stimulation,[2],0.75% (inactive)
same,viability decrease,[3],6.6% (inactive)
same,tube area decrease,[4],-9.9% (inactive)
same,GLP1 secretion stimulation,[5],1.8% (inactive)
same,inhibition of viability,[6],13.5% (inactive)
same,viability decrease (inhibition),[7],4.9% (inactive)
same,viability decrease (inhibition),[8],-4.2% (inactive)
same,outcome,[10],inactive
same,outcome,[14],inactive
same,outcome,[15],inactive
same,fold change,[12]; [20],0.92 (inactive)
same,fold change,[12]; [21],1.06
same,cell count,[12]; [22],9190
same,cell count,[12]; [23],9990
same,z-score,[13]; [24],0.267 (inactive)
same,z-score,[13]; [25],-0.214
N[C@@H](Cc1c[nH]c2ccc(O)cc12)C(=O)O,nuclear beta-catenin stimulation,[1]; at 10 µM,1.6% (inactive)
same,nuclear beta-catenin stimulation,"[1]; stimulation, at 2 µM",3.9%
same,insulin secretion stimulation,[2],2.1% (inactive)
same,viability decrease,[3],-0.3% (inactive)
same,tube area decrease,[4],1.7% (inactive)
same,GLP1 secretion stimulation,[5],3.1% (inactive)
same,inhibition of viability,[6],2.5% (inactive)
same,viability decrease (inhibition),[7],-17.1% (inactive)
same,viability decrease (inhibition),[8],-5.7% (inactive)
same,outcome,[16],inactive
same,outcome,[10],inactive
same,outcome,[11],inactive
same,outcome,[14],inactive
same,outcome,[15],inactive
same,fold change,[12]; [20],1.04 (inactive)
same,fold change,[12]; [21],0.787
same,cell count,[12]; [22],10300
same,cell count,[12]; [23],9860
same,outcome,[17],inactive
same,z-score,[18],0.37 (inactive)
